According to the supplement of paper PMC10849652:
About 7,900 targets were measured; listed, in parts, are those with a hit and a random draw of the rest. About 0.6% of all pairs of compound and target were hits.

compound: COc1cc(C(=O)O)ccc1NC(=O)[C@@H]1N[C@@H](CC(C)(C)C)[C@](C#N)(c2ccc(Cl)cc2F)[C@H]1c1cccc(Cl)c1F [idasanutlin]; assay: log2 fold change, soluble protein after heating vs DMSO (PISA); higher = thermal stabilisation; K562 cells, 10 uM, 30 min; active = over 0.2 and 3.5 SD of the protein, either way, in both replicates (recomputed)
Method in brief: (§1)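 Aliquots of K562 cells (2×10^6 cells/mL) treated with 10 μM compound for 30 min were heated for 3 min over 48°C-58°C. After pooling and extraction in PBS with 0.5% NP-40 at 4°C, soluble protein from a 21,000xg, 90 min spin was quantified by TMTpro 16plex LC-MS/MS with channel sums equalised. Thermal stability is expressed against control samples, from duplicates, as a log2 fold change.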

UniProt Q01628, sequence (Q01628 whole entry, looked up): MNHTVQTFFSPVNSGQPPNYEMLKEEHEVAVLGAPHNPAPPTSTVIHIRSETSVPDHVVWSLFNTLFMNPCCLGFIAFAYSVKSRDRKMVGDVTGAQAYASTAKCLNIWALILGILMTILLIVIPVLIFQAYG
UniProt O15228, sequence (O15228 whole entry, looked up): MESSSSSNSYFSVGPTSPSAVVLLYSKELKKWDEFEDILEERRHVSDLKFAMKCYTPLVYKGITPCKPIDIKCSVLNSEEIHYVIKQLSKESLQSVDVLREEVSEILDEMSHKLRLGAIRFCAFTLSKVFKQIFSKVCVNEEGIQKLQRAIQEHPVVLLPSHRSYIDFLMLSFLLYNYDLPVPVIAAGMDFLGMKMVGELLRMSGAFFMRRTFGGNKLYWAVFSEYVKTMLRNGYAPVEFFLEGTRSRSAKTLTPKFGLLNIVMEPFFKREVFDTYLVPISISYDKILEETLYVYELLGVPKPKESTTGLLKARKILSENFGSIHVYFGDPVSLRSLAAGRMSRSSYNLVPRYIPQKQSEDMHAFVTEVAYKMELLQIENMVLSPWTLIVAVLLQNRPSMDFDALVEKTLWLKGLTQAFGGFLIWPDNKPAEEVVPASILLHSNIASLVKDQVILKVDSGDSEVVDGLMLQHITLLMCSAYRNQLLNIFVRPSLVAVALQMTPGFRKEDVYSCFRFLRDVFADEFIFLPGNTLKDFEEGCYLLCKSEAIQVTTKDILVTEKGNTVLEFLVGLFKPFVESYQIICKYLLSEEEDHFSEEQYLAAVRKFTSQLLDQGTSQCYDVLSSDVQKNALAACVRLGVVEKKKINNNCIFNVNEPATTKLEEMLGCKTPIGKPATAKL
UniProt Q6P3S6, sequence (Q6P3S6 whole entry, looked up): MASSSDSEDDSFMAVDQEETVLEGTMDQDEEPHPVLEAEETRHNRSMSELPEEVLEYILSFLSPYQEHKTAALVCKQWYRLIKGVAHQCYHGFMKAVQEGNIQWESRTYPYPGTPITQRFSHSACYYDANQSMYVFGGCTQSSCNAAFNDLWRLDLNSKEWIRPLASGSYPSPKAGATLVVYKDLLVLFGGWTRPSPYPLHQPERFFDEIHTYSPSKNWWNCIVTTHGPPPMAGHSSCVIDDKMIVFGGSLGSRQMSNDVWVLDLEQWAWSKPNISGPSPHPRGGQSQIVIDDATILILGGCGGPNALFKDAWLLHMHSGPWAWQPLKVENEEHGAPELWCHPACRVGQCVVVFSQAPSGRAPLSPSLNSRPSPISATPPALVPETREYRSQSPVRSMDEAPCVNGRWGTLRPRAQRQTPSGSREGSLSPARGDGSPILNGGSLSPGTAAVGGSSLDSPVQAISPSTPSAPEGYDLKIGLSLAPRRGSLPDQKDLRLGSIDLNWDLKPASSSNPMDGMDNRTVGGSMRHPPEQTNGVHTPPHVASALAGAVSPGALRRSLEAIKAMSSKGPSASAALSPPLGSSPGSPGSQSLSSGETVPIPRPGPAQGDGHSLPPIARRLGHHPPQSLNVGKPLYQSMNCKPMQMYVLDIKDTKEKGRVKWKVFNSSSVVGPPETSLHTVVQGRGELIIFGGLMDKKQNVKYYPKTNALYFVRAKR
UniProt Q9UJY4, sequence (Q9UJY4 whole entry, looked up): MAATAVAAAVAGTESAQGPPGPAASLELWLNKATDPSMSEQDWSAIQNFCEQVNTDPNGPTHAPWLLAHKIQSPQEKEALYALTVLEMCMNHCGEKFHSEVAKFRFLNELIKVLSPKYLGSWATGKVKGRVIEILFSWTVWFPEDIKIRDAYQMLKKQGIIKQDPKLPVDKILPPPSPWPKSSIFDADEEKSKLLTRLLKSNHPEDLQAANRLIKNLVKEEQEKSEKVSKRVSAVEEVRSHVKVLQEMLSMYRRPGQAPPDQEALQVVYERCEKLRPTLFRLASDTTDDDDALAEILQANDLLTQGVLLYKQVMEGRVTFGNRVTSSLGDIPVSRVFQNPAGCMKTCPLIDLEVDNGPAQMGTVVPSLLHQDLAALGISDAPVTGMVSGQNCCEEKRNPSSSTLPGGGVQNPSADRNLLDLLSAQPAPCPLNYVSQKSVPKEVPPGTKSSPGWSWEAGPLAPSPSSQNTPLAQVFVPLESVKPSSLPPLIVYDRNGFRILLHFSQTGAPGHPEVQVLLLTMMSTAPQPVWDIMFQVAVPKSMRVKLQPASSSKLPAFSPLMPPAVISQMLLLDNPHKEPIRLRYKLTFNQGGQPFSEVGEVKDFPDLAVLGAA
UniProt Q8NB37, sequence (Q8NB37 whole entry, looked up): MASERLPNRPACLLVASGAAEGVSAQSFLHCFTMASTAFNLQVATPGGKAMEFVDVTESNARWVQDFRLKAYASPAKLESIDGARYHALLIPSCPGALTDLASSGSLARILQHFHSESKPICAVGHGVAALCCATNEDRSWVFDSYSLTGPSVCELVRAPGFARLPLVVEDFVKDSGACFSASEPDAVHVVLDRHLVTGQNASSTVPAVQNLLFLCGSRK
UniProt Q8IWJ2, sequence (Q8IWJ2 whole entry, looked up): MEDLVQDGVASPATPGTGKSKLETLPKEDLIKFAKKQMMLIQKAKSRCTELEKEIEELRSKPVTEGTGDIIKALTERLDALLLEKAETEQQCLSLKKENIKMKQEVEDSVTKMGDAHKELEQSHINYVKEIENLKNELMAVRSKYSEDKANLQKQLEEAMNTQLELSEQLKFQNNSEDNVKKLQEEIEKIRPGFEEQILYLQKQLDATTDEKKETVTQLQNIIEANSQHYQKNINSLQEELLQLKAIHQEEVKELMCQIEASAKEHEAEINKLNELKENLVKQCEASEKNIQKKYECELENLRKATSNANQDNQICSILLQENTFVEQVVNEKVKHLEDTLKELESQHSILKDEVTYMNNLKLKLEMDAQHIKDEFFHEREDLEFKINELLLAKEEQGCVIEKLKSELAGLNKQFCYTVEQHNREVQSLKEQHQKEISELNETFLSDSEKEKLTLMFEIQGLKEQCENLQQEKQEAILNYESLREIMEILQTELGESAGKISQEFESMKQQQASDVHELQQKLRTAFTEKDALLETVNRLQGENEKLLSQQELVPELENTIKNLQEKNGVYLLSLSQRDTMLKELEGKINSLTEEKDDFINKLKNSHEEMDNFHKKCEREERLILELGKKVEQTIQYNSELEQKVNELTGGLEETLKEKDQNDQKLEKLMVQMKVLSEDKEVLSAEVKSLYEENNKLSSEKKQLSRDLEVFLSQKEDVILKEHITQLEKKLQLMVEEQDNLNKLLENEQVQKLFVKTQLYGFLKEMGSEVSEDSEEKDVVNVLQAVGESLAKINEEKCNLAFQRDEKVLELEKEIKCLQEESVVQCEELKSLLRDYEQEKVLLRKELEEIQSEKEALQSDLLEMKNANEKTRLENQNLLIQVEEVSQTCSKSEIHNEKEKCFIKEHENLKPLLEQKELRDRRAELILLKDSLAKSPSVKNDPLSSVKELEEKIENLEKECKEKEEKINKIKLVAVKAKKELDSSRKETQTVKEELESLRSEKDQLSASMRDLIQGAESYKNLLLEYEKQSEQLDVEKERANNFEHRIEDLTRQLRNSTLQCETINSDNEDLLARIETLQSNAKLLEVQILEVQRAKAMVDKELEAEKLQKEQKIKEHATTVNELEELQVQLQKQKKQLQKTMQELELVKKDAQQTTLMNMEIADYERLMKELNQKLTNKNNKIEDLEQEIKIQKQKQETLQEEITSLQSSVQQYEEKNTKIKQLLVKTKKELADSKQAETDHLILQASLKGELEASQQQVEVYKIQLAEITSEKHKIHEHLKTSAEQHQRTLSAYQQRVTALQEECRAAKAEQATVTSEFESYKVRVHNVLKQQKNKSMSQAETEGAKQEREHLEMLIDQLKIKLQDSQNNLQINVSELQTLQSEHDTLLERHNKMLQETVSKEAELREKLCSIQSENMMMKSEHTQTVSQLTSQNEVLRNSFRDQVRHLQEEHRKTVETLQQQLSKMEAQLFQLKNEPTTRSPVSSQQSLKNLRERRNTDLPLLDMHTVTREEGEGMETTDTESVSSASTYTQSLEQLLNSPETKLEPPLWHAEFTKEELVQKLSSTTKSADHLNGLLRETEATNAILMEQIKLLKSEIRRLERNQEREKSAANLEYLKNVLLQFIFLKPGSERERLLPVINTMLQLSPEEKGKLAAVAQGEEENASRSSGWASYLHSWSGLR
UniProt Q9H0R4, sequence (Q9H0R4 whole entry, looked up): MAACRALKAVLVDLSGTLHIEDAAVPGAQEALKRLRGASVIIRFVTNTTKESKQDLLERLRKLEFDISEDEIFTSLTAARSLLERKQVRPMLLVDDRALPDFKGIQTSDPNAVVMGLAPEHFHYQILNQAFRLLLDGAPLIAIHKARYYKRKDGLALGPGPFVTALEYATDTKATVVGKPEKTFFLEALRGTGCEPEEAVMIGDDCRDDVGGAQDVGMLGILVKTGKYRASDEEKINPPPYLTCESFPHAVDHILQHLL
UniProt P85037, sequence (P85037 whole entry, looked up): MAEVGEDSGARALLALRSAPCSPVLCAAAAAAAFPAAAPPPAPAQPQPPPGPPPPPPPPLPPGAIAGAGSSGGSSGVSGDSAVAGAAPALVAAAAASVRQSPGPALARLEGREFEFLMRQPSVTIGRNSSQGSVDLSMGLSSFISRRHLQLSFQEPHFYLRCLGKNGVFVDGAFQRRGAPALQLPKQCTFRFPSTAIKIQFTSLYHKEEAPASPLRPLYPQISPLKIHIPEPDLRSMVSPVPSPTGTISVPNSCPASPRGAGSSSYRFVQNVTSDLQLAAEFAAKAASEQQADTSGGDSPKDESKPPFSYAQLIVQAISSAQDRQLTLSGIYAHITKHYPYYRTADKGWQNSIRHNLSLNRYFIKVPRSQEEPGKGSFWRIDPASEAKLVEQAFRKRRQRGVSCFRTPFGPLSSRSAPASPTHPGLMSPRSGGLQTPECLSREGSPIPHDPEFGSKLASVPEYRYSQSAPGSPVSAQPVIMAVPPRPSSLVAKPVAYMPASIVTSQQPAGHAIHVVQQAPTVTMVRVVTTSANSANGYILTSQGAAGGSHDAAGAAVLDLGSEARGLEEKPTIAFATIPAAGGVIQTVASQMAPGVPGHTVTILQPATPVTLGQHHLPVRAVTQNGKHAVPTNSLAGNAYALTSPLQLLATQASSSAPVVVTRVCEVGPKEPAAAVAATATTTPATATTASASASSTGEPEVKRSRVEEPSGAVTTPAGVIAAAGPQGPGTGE

log2 fold change, inactive:
GGA2 (UniProt Q9UJY4) -0.017
GREB1 (UniProt Q4ZG55) -0.023
HDHD2 (UniProt Q9H0R4) 0.006
IFITM3 (UniProt Q01628) 0.07
FBXO42 (UniProt Q6P3S6) 0.009
GNPAT (UniProt O15228) -0.05
HNRNPK isoform 2 (UniProt P61978) -0.011
GATD1 (UniProt Q8NB37) -0.038
GCC2 (UniProt Q8IWJ2) 0.065

compound: COc1cc(Nc2ncc3c(n2)-c2ccc(Cl)cc2C(c2c(F)cccc2OC)=NC3)ccc1C(=O)O [alisertib]; assay: as above
Method in brief: as §1

log2 fold change, inactive:
IGF2BP2 (UniProt Q9Y6M1) -0.103
GBA2 (UniProt Q9HCG7) 0.067
HADHA (UniProt P40939) -0.035
GCSH (UniProt P23434) 0.154
HEATR5B (UniProt Q9P2D3) 0.006
GBF1 (UniProt Q92538) -0.013
GOLPH3 (UniProt Q9H4A6) -0.024
GYS1 (UniProt P13807) -0.026
GNS (UniProt P15586) -0.034
FIS1 (UniProt Q9Y3D6) -0.034
HMGB3 (UniProt O15347) -0.064
HHEX (UniProt Q03014) 0.002
GSR (UniProt P00390) -0.032
GLUD2 (UniProt P49448) -0.06
FBL (UniProt P22087) 0.006
FCHO1 (UniProt O14526) -0.055
HTATIP2 isoform 3 (UniProt Q9BUP3) -0.029
GNG5 (UniProt P63218) -0.146
HDAC6 (UniProt Q9UBN7) -0.097
HNRNPUL1 (UniProt Q9BUJ2) 0.01
FHOD1 (UniProt Q9Y613) -0.161
H1FX (UniProt Q92522) -0.147
FOXK1 (UniProt P85037) -0.038
GDE1 (UniProt Q9NZC3) -0.176
GGA2 (UniProt Q9UJY4) -0.067
HDHD2 (UniProt Q9H0R4) -0.06
IFITM3 (UniProt Q01628) -0.121
FBXO42 (UniProt Q6P3S6) 0.047
GNPAT (UniProt O15228) -0.038
HNRNPK isoform 2 (UniProt P61978) -0.004
GATD1 (UniProt Q8NB37) -0.001
GCC2 (UniProt Q8IWJ2) -0.046

compound: COc1cc2nc(-c3cc(F)ccc3O)nc(N[C@@H]3CNC[C@H]3C(C)(C)O)c2cc1OC; assay: as above
Method in brief: as §1

log2 fold change, inactive:
IGF2BP2 (UniProt Q9Y6M1) -0.105
GBA2 (UniProt Q9HCG7) 0.049
HADHA (UniProt P40939) 0.155
GCSH (UniProt P23434) 0.03
HEATR5B (UniProt Q9P2D3) 0.039
GBF1 (UniProt Q92538) 0.025
GOLPH3 (UniProt Q9H4A6) 0.131
GYS1 (UniProt P13807) -0.109
GNS (UniProt P15586) -0.011
FIS1 (UniProt Q9Y3D6) 0.061
HMGB3 (UniProt O15347) -0.031
HHEX (UniProt Q03014) -0.04
GSR (UniProt P00390) 0.015
GLUD2 (UniProt P49448) -0.003
FBL (UniProt P22087) 0.077
FCHO1 (UniProt O14526) 0.256
HTATIP2 isoform 3 (UniProt Q9BUP3) -0.131
GNG5 (UniProt P63218) -0.022
HDAC6 (UniProt Q9UBN7) 0.028
HNRNPUL1 (UniProt Q9BUJ2) 0.023
FHOD1 (UniProt Q9Y613) 0.186
H1FX (UniProt Q92522) 0.033
FOXK1 (UniProt P85037) 0.526
GDE1 (UniProt Q9NZC3) 0.012
GGA2 (UniProt Q9UJY4) 0.181
HDHD2 (UniProt Q9H0R4) -0.007
IFITM3 (UniProt Q01628) -0.017
FBXO42 (UniProt Q6P3S6) -0.054
GNPAT (UniProt O15228) -0.022
HNRNPK isoform 2 (UniProt P61978) -0.035
GATD1 (UniProt Q8NB37) 0.018
GCC2 (UniProt Q8IWJ2) -0.037
